# About 83,000 compounds went through this panel and 20% of them were active in at least one assay; those are over-represented in the sample as a whole.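 Note: values are percent growth. 100 is the growth of untreated cells, values between 100 and 0 indicate rising inhibition; between -100 and 0 indicates cell death.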 A number with no mark means an inactive call. Activity calls are given as the source filed them. Rule for the calls: active = growth percent below 10; inactive = the rest.
# Experiments:
# Experiment in all cases: NCI-60 one-dose screen, 48 h (100 = growth as untreated, 0 = no growth, -100 = all killed)
# Settings in all cases: 10 µM unless noted
# SR leukemia = test system: SR leukemia
# RPMI-8226 leukemia = test system: RPMI-8226 leukemia
# OVCAR-8 ovarian = test system: OVCAR-8 ovarian
# OVCAR-5 ovarian = test system: OVCAR-5 ovarian
# OVCAR-4 ovarian = test system: OVCAR-4 ovarian
# SK-OV-3 ovarian = test system: SK-OV-3 ovarian
# IGROV1 ovarian = test system: IGROV1 ovarian
# OVCAR-3 ovarian = test system: OVCAR-3 ovarian
# HS 578T breast = test system: HS 578T breast
# NCI/ADR-RES ovarian = test system: NCI/ADR-RES ovarian
# T-47D breast = test system: T-47D breast
# BT-549 breast = test system: BT-549 breast
# MDA-MB-435 melanoma = test system: MDA-MB-435 melanoma
# SW-620 colon = test system: SW-620 colon
# MCF7 breast = test system: MCF7 breast
# HCT-116 colon = test system: HCT-116 colon
# HCC-2998 colon = test system: HCC-2998 colon
# KM12 colon = test system: KM12 colon
SMILES,growth (SR leukemia),growth (RPMI-8226 leukemia),growth (OVCAR-8 ovarian),growth (OVCAR-5 ovarian),growth (OVCAR-4 ovarian),growth (SK-OV-3 ovarian),growth (IGROV1 ovarian),growth (OVCAR-3 ovarian),growth (HS 578T breast),growth (NCI/ADR-RES ovarian),growth (T-47D breast),growth (BT-549 breast),growth (MDA-MB-435 melanoma),growth (SW-620 colon),growth (MCF7 breast),growth (HCT-116 colon),growth (HCC-2998 colon),growth (KM12 colon)
O=C(NCCCNc1cc(-c2cn(-c3ccccc3)nc2-c2cccc(O)c2)ccn1)Nc1cccc(C(F)(F)F)c1,30.2%,4.35% (active),56.1%,56%,38.9%,57.5%,44.2%,49.6%,7.27% (active),48.1%,39.2%,68.8%,31.7%,12.4%,23.7%,23.1%,-34.7% (active),10.7%
CC1(C)CC[C@]2(C(=O)O)CC[C@]3(C)C(=CCC4[C@@]5(C)C[C@@H](O)[C@@H]6OC(c7ccccc7O)OC[C@@]6(C)C5CC[C@]43C)C2C1 (stereo not given in full),53.3%,55.4%,53.1%,103%,63.6%,80%,57.2%,47.4%,80.6%,34.6%,57.7%,42.4%,77.5%,37.8%,62.8%,4.38% (active),34.9%,24.5%
NC(=O)N1N=C(c2cc3ccccc3oc2=O)CC1c1cn(-c2ccccc2)nc1-c1ccc(Cl)cc1 (stereo not given),44.2%,48.4%,37.1%,64.9%,34.9%,75.6%,28.8%,17.6%,65.1%,29.3%,25.1%,68.7%,47.4%,35.5%,25.4%,26.7%,57%,34.5%
CC[C@@](C)(NC(=O)C(C)(C)NC(=O)[C@@H](NC(=O)[C@@H]1CCCN1C(=O)C(C)(C)NC(=O)[C@H](CC(C)C)NC(=O)CNC(=O)C(C)(C)NC(=O)[C@@H](NC(=O)C(C)(C)NC(=O)[C@H](CCC(N)=O)NC(=O)[C@H](C)NC(=O)C(C)(C)NC(=O)[C@H](C)NC(=O)C(C)(C)NC(=O)[C@H](C)NC(=O)C(C)(C)NC(C)=O)C(C)C)C(C)C)C(=O)N[C@@H](CCC(N)=O)C(=O)N[C@@H](CCC(N)=O)C(=O)N[C@H](CO)CC1CCCCC1,27.7% [5 µM],-16.2% [5 µM] (active),87.7% [5 µM],19.9% [5 µM],58% [5 µM],18.5% [5 µM],42.1% [5 µM],19.2% [5 µM],46.6% [5 µM],101% [5 µM],12.2% [5 µM],-74.3% [5 µM] (active),12.4% [5 µM],49.1% [5 µM],8.62% [5 µM] (active),12.4% [5 µM],28.9% [5 µM],34.8% [5 µM]
O=C(CSc1nnc(-c2cccs2)n1-c1ccccc1)Nc1ccc(F)cc1,71.6%,105%,93.5%,97.3%,96.4%,82.5%,95.4%,111%,91.8%,90.7%,84.7%,99.3%,80.8%,97.2%,91.9%,86.3%,125%,94.1%
NC(=S)N/N=C(/C=C/c1cn(-c2ccccc2)nc1-c1ccc(Cl)cc1)c1cc2ccccc2oc1=O,39.7%,41%,31.3%,67.3%,39.4%,85.2%,36%,14.8%,69.2%,25.4%,38.7%,87.1%,55.6%,29.6%,29.6%,31.1%,66%,36.2%
N#Cc1c(NC(=O)c2ccccc2C(F)(F)F)sc2c1CCC(=O)C2,20.8%,-2.1% (active),16.3%,8.8% (active),2.89% (active),91.1%,15.2%,4.15% (active),30.4%,4.69% (active),1.79% (active),11.7%,0.916% (active),3.92% (active),3.89% (active),8.03% (active),27.6%,5.98% (active)
CCN(CC)c1ccc2cc(C(=O)NCCOCCOCCOCCn3cc(CCC(=O)Nc4ccc(C(=O)c5ccc(NC(=O)OC(C)(C)C)cc5)cc4)nn3)c(=O)oc2c1,44%,16.2%,17.4%,99.8%,33.5%,98.3%,41.1%,44.6%,83.7%,88.3%,-8.51% (active),26.4%,62.4%,82.1%,44.1%,36.3%,96.8%,36.6%
O=C1[C@H]2Cc3c([nH]c4ccccc34)[C@H](c3ccc(Cl)cc3)N2C(=O)CN1C1CCN(Cc2c(Cl)cccc2Cl)CC1,22.2%,50.3%,84.5%,89.2%,69.9%,98.5%,39%,76.8%,75.6%,77.6%,62.5%,91.6%,77%,77%,19.1%,37.8%,44.1%,72.5%
O=C1c2c(O)cc(O)cc2O[C@@H](c2ccc(O)cc2)[C@@H]1c1c(O)cc(O)c2c(=O)cc(-c3ccc(O)c(O)c3)oc12,103%,100%,101%,98.6%,97.8%,86.5%,101%,106%,102%,95.7%,105%,98.3%,110%,107%,99.9%,100%,111%,97.1%
CCCC(=O)NC(c1cccnc1)c1ccc2c(C)ccnc2c1O (stereo not given),41.2%,32.1%,21.1%,32.3%,11.2%,19.7%,19.2%,13.1%,67.6%,9.99% (active),20.7%,26.2%,30.6%,28.6%,-2.74% (active),16.7%,24%,20%
COc1cc(/C=N/n2cnc3oc(-c4ccccc4)cc3c2=N)cc(CN2CCCCC2)c1O,28.9%,-30.4% (active),-38.7% (active),-81% (active),-63.1% (active),105%,-82.5% (active),114%,-35.9% (active),-0.827% (active),-33.1% (active),-55.4% (active),-91.8% (active),-70% (active),-80.5% (active),-89.1% (active),-46.8% (active),-72.6% (active)
CCOC(=O)C1=C(C)Nc2nc3ccccc3n2C1c1ccccc1 (stereo not given),68.9%,97.4%,96.6%,104%,83.7%,113%,91.6%,90.9%,97.7%,92%,95.5%,101%,96.6%,87.8%,87.8%,69.1%,114%,98.1%
C#CCOc1ccccc1C(Nc1ccccc1)c1nnnn1C1CCCCC1 (stereo not given),98.1%,89.7%,101%,91.9%,94.5%,101%,89.6%,109%,95.2%,96.1%,93%,109%,101%,104%,94.3%,84.3%,106%,94.6%
CCCC(=O)NC(c1cccnc1)c1cc(C(C)=O)c2cccnc2c1O (stereo not given),52.5%,38.2%,21.7%,40%,19.6%,31.9%,36.7%,17.1%,69.6%,30.4%,41.7%,32.2%,34.5%,38%,18.8%,25.5%,24.9%,21.4%

# Reference: PubChem BioAssay (NCI)
